Results on one compound are retold here after PubChem BioAssay AID2284188 (EPA ToxCast).

Activity calls are given as the source filed them. Rule for the calls: active = hit-call score of the fitted dose curve at least 0.9, where 1 is the maximum; inactive = score below 0.9.

Sequence of Voltage-dependent L-type calcium channel subunit alpha-1C (Rattus norvegicus) (P22002 whole entry, looked up): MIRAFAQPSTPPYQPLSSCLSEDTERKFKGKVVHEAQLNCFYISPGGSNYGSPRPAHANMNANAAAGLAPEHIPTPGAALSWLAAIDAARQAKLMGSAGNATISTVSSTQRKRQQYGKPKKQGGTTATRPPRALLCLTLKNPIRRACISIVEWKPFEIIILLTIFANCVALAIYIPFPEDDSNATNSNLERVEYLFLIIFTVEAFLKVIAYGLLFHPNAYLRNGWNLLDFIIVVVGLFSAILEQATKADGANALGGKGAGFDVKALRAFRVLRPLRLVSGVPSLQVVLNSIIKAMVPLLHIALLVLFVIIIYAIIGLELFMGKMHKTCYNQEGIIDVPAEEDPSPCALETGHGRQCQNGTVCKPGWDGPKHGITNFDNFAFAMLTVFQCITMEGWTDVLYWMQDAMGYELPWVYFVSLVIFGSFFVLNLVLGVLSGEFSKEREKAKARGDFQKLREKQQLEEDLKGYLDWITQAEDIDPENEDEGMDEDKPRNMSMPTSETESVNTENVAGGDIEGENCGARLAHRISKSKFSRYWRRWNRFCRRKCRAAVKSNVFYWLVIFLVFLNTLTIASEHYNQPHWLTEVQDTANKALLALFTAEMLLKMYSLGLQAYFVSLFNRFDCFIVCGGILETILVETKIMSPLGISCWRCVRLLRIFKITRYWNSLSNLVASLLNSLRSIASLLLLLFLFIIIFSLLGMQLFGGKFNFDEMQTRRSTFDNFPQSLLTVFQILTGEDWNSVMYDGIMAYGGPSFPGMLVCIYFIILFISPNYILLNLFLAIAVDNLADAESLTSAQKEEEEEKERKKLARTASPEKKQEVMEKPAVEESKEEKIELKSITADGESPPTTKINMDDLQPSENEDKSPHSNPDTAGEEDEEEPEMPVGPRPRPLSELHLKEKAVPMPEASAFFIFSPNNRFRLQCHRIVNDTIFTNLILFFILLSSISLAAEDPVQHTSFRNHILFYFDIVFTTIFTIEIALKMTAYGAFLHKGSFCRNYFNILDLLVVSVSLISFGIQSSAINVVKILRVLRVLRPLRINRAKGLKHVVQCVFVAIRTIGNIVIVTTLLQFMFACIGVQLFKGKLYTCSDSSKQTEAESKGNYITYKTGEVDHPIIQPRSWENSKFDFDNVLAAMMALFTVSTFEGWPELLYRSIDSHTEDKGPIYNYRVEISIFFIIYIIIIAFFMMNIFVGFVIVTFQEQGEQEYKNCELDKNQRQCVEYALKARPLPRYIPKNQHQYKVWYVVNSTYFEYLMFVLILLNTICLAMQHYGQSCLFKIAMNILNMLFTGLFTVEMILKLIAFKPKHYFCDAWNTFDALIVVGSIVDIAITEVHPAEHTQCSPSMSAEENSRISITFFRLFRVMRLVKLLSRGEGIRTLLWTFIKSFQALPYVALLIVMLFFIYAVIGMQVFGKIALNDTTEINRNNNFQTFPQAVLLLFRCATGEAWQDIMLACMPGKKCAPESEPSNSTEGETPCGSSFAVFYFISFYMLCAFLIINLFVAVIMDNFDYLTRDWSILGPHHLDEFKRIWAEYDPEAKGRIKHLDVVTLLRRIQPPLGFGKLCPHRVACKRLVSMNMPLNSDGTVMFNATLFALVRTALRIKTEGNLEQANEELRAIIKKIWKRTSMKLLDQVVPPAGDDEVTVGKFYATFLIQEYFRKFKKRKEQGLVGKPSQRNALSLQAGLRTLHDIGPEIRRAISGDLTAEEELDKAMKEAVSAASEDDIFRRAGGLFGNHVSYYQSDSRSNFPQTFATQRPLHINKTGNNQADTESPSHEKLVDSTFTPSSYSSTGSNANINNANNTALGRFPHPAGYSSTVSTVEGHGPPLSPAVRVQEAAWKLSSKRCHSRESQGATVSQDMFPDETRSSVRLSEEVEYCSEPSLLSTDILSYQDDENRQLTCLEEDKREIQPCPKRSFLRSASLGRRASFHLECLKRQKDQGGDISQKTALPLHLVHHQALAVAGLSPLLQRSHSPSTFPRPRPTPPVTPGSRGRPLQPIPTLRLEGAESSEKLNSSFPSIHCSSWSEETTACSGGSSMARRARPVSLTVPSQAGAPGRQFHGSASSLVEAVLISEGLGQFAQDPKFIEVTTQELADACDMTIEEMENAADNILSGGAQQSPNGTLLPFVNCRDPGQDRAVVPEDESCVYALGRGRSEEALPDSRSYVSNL

This assay addresses Voltage-dependent L-type calcium channel subunit alpha-1C (Rattus norvegicus) (UniProt P22002). Briefly: ERF_FR_IC_rCACNA1C_Diltiazem: Eurofins (ERF) Calcium Ion Channel Binding (Diltiazem Site) LeadHunter Assay for rat Cav1.2 (L-type). As for the experimental part:
ERF_FR_IC_rCACNA1C_Diltiazem is a biochemical, single-readout assay that uses extracted gene-proteins in a cell-free assay. Measurements were taken 2 hour after chemical dosing in a 96-well plate. See Cav1.2 (L-type) Rat Calcium Ion Channel Binding (Diltiazem Site) Assay, Cerep.ERF_FR_IC_rCACNA1C_Diltiazem is an assay component calculated from the ERF_FR_IC_rCACNA1C_Diltiazem assay. It is designed to measure radioligand binding using a type of binding reporter as detected by scintillation counting with radiometry technology.Data from the assay component ERF_FR_IC_rCACNA1C_Diltiazem was analyzed at the assay endpoint, ERF_FR_IC_rCACNA1C_Diltiazem, in the positive analysis fitting direction relative to DMSO as the negative control and baseline of activity. Using a type of binding reporter, loss-of-signal activity can be used to understand changes in binding as they relate to gene CACNA1C. To generalize the intended target to other relatable targets, this assay endpoint is annotated to the ion channel intended target family, where the subfamily is voltage gated (Calcium).
Rat cells are incubated for 120 minutes at room temprature with [3H]diltiazem (15 nM) as substrate and Papaverine as control inhibitor. Test Sample Requirements: Minimum for 1) Screen: 60 ul of 10 mM stock -OR- 1 mg (pre-weighed) for 10 uM final testing. […]
What is called AC50 is the midpoint of the concentration-response curve, whichever way the signal moves. For `O=C(/C=C/c1ccc(O)cc1)CC(=O)/C=C/c1ccc(O)cc1`, the AC50 was 3.46 µM (active).
